Bioassay records: PubChem BioAssay, University of Kansas High Throughput Screening Laboratory
mHTT CaM bind = inhibitors of human mutant huntingtin-calmodulin interaction; P42858; AlphaScreen His-mHTT/GST-CaM binding, luminescence; inhibition, % at 15 µM; 190,000 tested, 3.6% active;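 also: 0% = both proteins with DMSO and 100% = one protein alone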
Pf apPOL block = Pf-apPOL DNA polymerase inhibition; 210,000 tested, 0.25% active; Recombinant Pf-apPOL, molecular beacon fluorescence, 1.5 h; inhibition, % at 10 µM
* marks the source's active call; other numbers are inactive results; i = inactive; . = not tested or not shown; ! = not active in a repeat. In the library only some 3.6% were active in any assay of this set; here they are far more common. Rule as the data show it: active = inhibition above about 50%; inactive = the rest.

SMILES	mHTT CaM bind	Pf apPOL block
COc1ccc(NC(=O)c2cccnc2-c2cccs2)cc1	-1	-2
CN1CCN(c2ccc(/C=C3\Sc4ccccc4C3=O)cc2[N+](=O)[O-])CC1	72*	2
Cc1ccc(NC(=O)c2ccc(F)c(S(=O)(=O)NC3CCCCC3C)c2)cc1F (centres undefined)	15	2
CCOC(=O)CCc1c(C)n[nH]c1C	-1	-1
CCN1CCn2cc(C(=O)N3CCN(c4cc(C)ccc4C)CC3)nc2C1	16	-2
Cc1ccc(C2C3=C(Nc4ncnn42)c2ccccc2OC3c2ccc(F)cc2)cc1 (centres undefined)	51*	-5
O=C(COc1ccccc1)NC(c1ccccc1)c1cc(Cl)c2cccnc2c1O (centres undefined)	100*	-2
CC1=NOC(=O)/C1=C/c1ccc(OCc2ccc(F)cc2)c(Cl)c1	-6	-4
Cc1ccc(NC(NC(=O)c2cccs2)C(=O)c2ccccc2)cc1C (centres undefined)	-3	-1
Cn1nc([N+](=O)[O-])nc1OCc1nc2ccccc2n1C	-11	-1
OCCNc1nc(Cl)nc(Nc2ccc(I)cc2)n1	10	-4
Cc1cc(C)n(-c2ccc(Nc3ccc(NC(=O)c4ccco4)cc3)nn2)n1	67*	-8
N/C(=N\OC(=O)Oc1ccccc1)c1ccncc1	i	-9
COCC(=O)N1CCCc2ccc(NC(=O)CSc3ccc(F)cc3)cc21	-7	-15
COc1cccc(S(=O)(=O)N2CCN(C)C(c3ccc(F)cc3)C2)c1 (centres undefined)	-2	-4
CCCCC(=O)NC(c1ccccc1Cl)c1cc([N+](=O)[O-])c2cccnc2c1O (centres undefined)	100*	-10
CC1CCN(CCNc2ccc(-c3nc(-c4ccc(F)cc4)no3)cn2)CC1	51*	-4
CC(C)c1ccc(S(=O)(=O)NCCC2CCN(C(=O)c3ccccc3)CC2)cc1	51*	-1
COc1ccc(C(=O)Nc2ccc(C(N)=O)cc2)cc1I	0	-9
O=C(C1COc2ccccc2O1)N1CCC(CCOCc2cccc(F)c2)CC1 (centres undefined)	-20	-3
CCSc1nnc(NC(=O)Cc2csc(NC(=O)c3cnccn3)n2)s1	88*	44
CC(=O)NCCc1csc(C2CCN(C(=O)c3ccc(C)s3)CC2)n1	13	-4
CCOC(CNC(=O)c1sc2ncn(CC(=O)N3CCCCC3)c(=O)c2c1C)OCC	-5	-4
Cc1nc(N)sc1-c1csc(Nc2ccccn2)n1	87*	-6
Cc1ccc(C)c(Cc2c(C)nc3c(C(=O)NCCc4ccccc4)cnn3c2C)c1	66*	-3
SMILES	mHTT CaM bind	Pf apPOL block
CCOc1ccccc1C1C2=C(CCCC2=O)Nc2ncnn21 (centres undefined)	-2	-2
Cc1ccc(S(=O)(=O)N2CCC(=O)N(C(COC(=O)Nc3ccccc3)Cc3ccccc3)CC2)cc1 (centres undefined)	2	-10
CNC(=O)N1CCc2[nH]cnc2C1c1ccncc1 (centres undefined)	-5	-2
Cn1c(/C(C#N)=C/c2ccc(F)cc2)nc2ccccc21	-1	-4
COCCCNS(=O)(=O)c1ccc2c(c1)CC(C)N2C(C)=O (centres undefined)	-4	-2
COCc1cc(CN2CCCCC2)c(O)c2ncccc12	100*	2
O=C1CC(c2ccc(Cl)c(Cl)c2)CC(O)=C1C=NCCN1CCNCC1 (centres undefined)	59*	-3
COCCNC(=O)N1CCc2[nH]nc(-c3ccccc3)c2C1	-4	-3
CNC(=O)C1CN(C(=O)c2cc(C)cc(C)c2)CC12CCCC2 (centres undefined)	1	-5
O=C1c2ccccc2C(=O)c2c1ccc(C(=O)N1CCN(c3ccccn3)CC1)c2NCCO	78*	-2
CC(C)C(=O)Nc1ccc(C2(C(=O)N3CCCC3)CCCCC2)cc1	13	8
COc1ccc(S(=O)(=O)N2CCCC(C(=O)N3CCCCC3)C2)cc1 (centres undefined)	-6	1
O=C(NCCCn1ccnc1)Nc1cccc(Cl)c1	89*	0
O=C(CCc1nc(-c2cccs2)no1)Nc1ccccn1	2	0
COc1ccccc1Nc1nc(-c2cc(C)ccc2C)cs1	24	2
Cn1cc(C(=O)NCc2ccco2)c2n[nH]c(=O)c-2c1	1	1
NC(=O)CSc1cccc2cccnc12	83*	-3
COc1ccc(-c2nnc(Nc3ccc(CC(N)=O)cc3)c3ccccc23)cc1	26	-18
O=C(Cc1nc(-c2ccccc2)n[nH]1)Nc1ccc(F)c(F)c1	-2	-3
Cc1c(NC(=O)c2cc([N+](=O)[O-])ccc2Cl)c(=O)n(-c2ccccc2)n1C	-1	-1
CCc1nnc2ccc(S(=O)(=O)Nc3cccc(F)c3)cn12	-7	3
Cc1cc(C)cc(C(=O)N2CCCC(C(=O)NCCc3ccco3)C2)c1 (centres undefined)	-1	5
N=c1c(C(=O)NCc2cccnc2)cc2c(=O)n3ccccc3nc2n1Cc1ccco1	4	-8
CON=C(c1ccc(OCCOc2ccc(C(=NOC)C(C)C)cc2)cc1)C(C)C	-10	2
CC(=O)CC1c2cc(F)ccc2C=C(c2ccsc2)N1c1ccc(-c2cccnc2)cc1 (centres undefined)	9	4
SMILES	mHTT CaM bind	Pf apPOL block
COc1ccc([C@H]2C=C3CNS(=O)(=O)[C@H]3C[C@H]2OC(=O)c2cccc(C)c2)cc1	82*	-4
NCCNC(=O)/C(=C1\Nc2ccc([N+](=O)[O-])cc2N1)[N+](=O)[O-]	63*	3
O=C(NCc1cccnc1)C(=O)Nc1ccc(Cl)c(C(F)(F)F)c1	9	2
Cc1ccc(-c2nn(-c3cc(N4CCNCC4)ccc3[N+](=O)[O-])c(=O)c3ccccc23)cc1C	100*	0
CCOCCCNC(=O)N1CCC2(CC1)c1cccn1-c1ccc(C)cc1N2CC	93*	4
Cc1ccc(C2CC(c3ccccc3F)=NN2C(=O)CN2CCOCC2)c(C)c1 (centres undefined)	83*	1
CN(C)c1ccc(C(O)c2nc3ccccc3n2Cc2ccccc2)cc1 (centres undefined)	50*	-7
CN(C)c1ccc(C=C2c3cc([N+](=O)[O-])cc([N+](=O)[O-])c3-c3c2cc([N+](=O)[O-])cc3[N+](=O)[O-])cc1	44	-1
COC(=O)c1ccc2c(c1)CC(CNC(=O)c1ccccc1C)O2 (centres undefined)	4	-4
O=C(Nc1cc(-c2ccsc2)no1)c1ccc(F)c(F)c1	-15	1
Cc1ccc(CN2CCc3nc(Nc4ccc5c(c4)OCO5)ncc3C2)cc1	11	-4
N#C/C(C(N)=O)=C1\Oc2c(cc(O)cc2-c2ccc(Cl)cc2Cl)S1	0	-5
COc1ccc(C2(CNC(=O)c3ccccc3[N+](=O)[O-])CCCC2)cc1OC	100*	1
CCN(CC)c1ccc2cc(C(N)=O)c(=Nc3ccc(C)cc3)oc2c1	10	3
COc1ccc(-c2cc3nc4c(c(=O)n3[nH]2)CCN(C(=O)c2ccc(C)c(F)c2)C4)cc1	32	3
COc1ccc(C=C2Oc3c(ccc(O)c3CN3CCOCC3)C2=O)cc1	0	-11
Nc1nc2ccccc2n1CCOc1ccc(Cl)cc1Cl	75*	-3
O=[N+]([O-])C(=C1SCCCS1)C(=C(Cl)Cl)N1CCOCC1	32	-10
O=C(c1ccn2c(-c3ccccc3)nnc2c1)N1CCN(c2ccc(Cl)cc2)CC1	7	-5
CCCCC(=O)NC(c1ccc(Cl)cc1)c1ccc2cccnc2c1O (centres undefined)	17	1
CC(C)CC(=O)N1CCC(COc2ccc(C(=O)NC3CC3)cc2)CC1	3	-1
O=C(O)c1ccccc1-n1c(=O)c2cc3c(=O)n(-c4ccccc4C(=O)O)c(=O)c3cc2c1=O	3	-6
